Screening data as filed in PubChem.
Only some compounds are listed: those with a hit (about 3.9% of all), similar ones and a draw of the others.
BoNT A protease – blocks Botulinum neurotoxin A light chain protease | hit rate 0.17% among 360,000 | AID 588499 | multiplex microsphere protease substrate cleavage, flow cytometry | inhibition, % at 10 µM; also: plate controls were buffer without enzyme for full effect and enzyme alone for no effect
Anthrax LF inh2 – inhibitors of Bacillus anthracis lethal factor protease; multiplex microsphere protease cleavage assay, LF; hit rate 0.12% among 360,000; inhibition, % at 10 µM; P15917; also: plate controls were buffer without enzyme for full effect and enzyme alone for no effect
BoNT-F LC inh – inhibitors of Botulinum neurotoxin F light chain protease | Multiplex microsphere protease cleavage assay, flow cytometry | AID 588497 | hit rate 0.22% among 360,000 | inhibition, % at 10 µM; in the data active = inhibition above about 35%, passing the limit was not always enough; inconclusive = no clear call, values can overlap the other calls; also: plate controls were buffer without enzyme for full effect and enzyme alone for no effect
MazF activator – MazEF (E. coli) toxin RNase activation; P0AE70; FAM/BHQ RNA-DNA oligo cleavage fluorescence, 5 h; activation, % at 20 µM; hit rate 0.32% among 350,000; in the data active = activation above about 50%
Autofluor counter – compound fluorescence in toxin protease inhibitor counterscreen | compound autofluorescence counterscreen, microsphere flow cytometry; stronger effect = higher value | fluorescence intensity (no concentration beside the values) | hit rate 3.1% among 360,000; in the data active = fluorescence intensity above about 16000; inconclusive = no clear call, values can overlap the other calls
Vc quorum ag – induces V. cholerae light production without autoinducers. activation, % at 18.7 µM. V. cholerae BH1578 lux reporter, luminescence, 6 h. hit rate 0.16% among 350,000; in the data active = activation mostly above about 9.7%, no sharp cut-off; inconclusive = no clear call, values can overlap the other calls; inactive = mostly below about 3.7%
An asterisk follows results filed as active; i = inactive; ? = inconclusive; . = not tested or not shown. Rule as the data show it, unless noted: active = inhibition above about 30%; inconclusive = no clear call, values can overlap the other calls; inactive = below that.

SMILES	BoNT A protease	Anthrax LF inh2	BoNT-F LC inh	MazF activator	Autofluor counter	Vc quorum ag
CCNC(=O)C1(C)CCN(C(=O)c2ccc(C(F)(F)F)cc2)C1 (stereo not given)	0	-3	2	.	3949	i
NC(=O)C1(N2CCCCC2)CCN(C(=S)NCCc2ccccc2)CC1	0	3	-6	1	4719	i
Cc1nn(C)cc1CNC(=O)c1ccccc1Br	?	-2	2	-1	16520*	i
COc1ccc(C(=O)Nc2cc(C(C)=O)c(/C=C/N(C)C)oc2=O)cc1	1	1	0	-166	16251*	-1
COc1ccc(CCNc2ccncn2)cc1OC	2	0	3	1	23028*	i
COc1ccc(Cc2nc(-c3ccc(-n4cccc4)cc3)no2)cc1	0	-6	-10	-15	6133	-1
Cc1ccc2cc3c(N)c4c(C)ccc(C)c4nc3nc2c1	2	-8	-41	55*	1713	1
O=C(Nc1ccccc1)C1Cc2c(-c3ccc4c(c3)OCO4)ccnc2O1 (stereo not given)	0	0	-3	.	3480	0
O=C(c1ccccc1[N+](=O)[O-])N1CCN(c2ccc(N3CCOCC3)nn2)CC1	-4	2	?	7	?	i
CCOC(=O)C1=C(N)Oc2cc(C)oc(=O)c2C12C(=O)N1c3c(cccc32)C(C)CC1(C)C (stereo not given)	1	0	-7	-4	10460	1
Cc1ccc(-n2nc3c(c2NC(=O)CC(C)C)CS(=O)(=O)C3)c(C)c1	1	18	19	5	2697	i
C/C(=C\C=C(C#N)C#N)c1cc(C#N)c(N)o1	-2	6	-7	i	4043	1
O=C(c1cc2nc(-c3ccc(Cl)cc3)cc(C(F)(F)F)n2n1)N1CCOCC1	0	2	-4	-6	2508	-2
CSc1ccc(Cn2c(C)c(C(=O)NCc3cccc(C(F)(F)F)c3)sc2=O)cc1	0	-5	0	.	5046	-1
O=C(c1cccn2c(=O)c3cc(Cl)ccc3nc12)N1CCOCC1	?	-1	0	6	23073*	1
C/C(=N/Nc1ncc(Br)cn1)c1ccc([N+](=O)[O-])cc1	-2	12	?	10	3774	2
CC(=O)Nc1cc(-c2cccc(C(=O)N(C)C)c2)cn2c(-c3ccc(C(C)=O)cc3)cnc12	0	0	8	.	3912	i
COc1ccc(O)c(/C=N/NC(=O)CN2CCS(=O)(=O)CC2)c1	-1	0	-10	3	6054	0
COc1ccc(-c2nc3c4ccccc4ccn3c2CC2CCCCC2)cc1OC	0	-5	-40	.	4440	.
COc1cc(C(C)=O)ccc1OCC(O)CNCC1(N2CCCCC2)CCCCC1 (stereo not given)	-1	-13	-17	2	5883	-1
COc1cc2c(cc1OC)CN(CC(=O)Nc1ccc(C)cc1)CC2	0	-2	-2	-3	20583*	0
O=C(O)CSCNC(=O)C12CC3CC(CC(C3)C1)C2	-1	-4	-4	5	16463*	-1
CN(Cc1ccccc1)C(=O)Cn1nnc(-c2ccccc2)c1COc1ccccc1	0	2	0	.	2861	0
CCC(=O)Oc1ccc2c(c1)O/C(=C\c1ccco1)C2=O	.	.	.	691*	.	0
COc1ccccc1CN1CCCCC1c1cccnc1 (stereo not given)	2	0	0	9	22672*	12
Cc1cccc(/C=N\Nc2cn[nH]c(=O)c2Cl)c1	12	3	11	10	17627*	-1
O=C(O)c1ccc(N/N=C/C(Br)=C/c2ccccc2)cc1	0	6	-3	61*	3416	0
Cc1ccc(CNc2ncnc3c2cnn3-c2ccccc2)cc1	-2	1	-1	-3	16965*	i
COc1ccc(-c2nnc3sc(COc4ccccc4)nn23)cc1	-2	-5	-5	8	20311*	-14
C[C@H]1CCC[C@]2(O[C@H](CCO)C[C@@H](O)[C@@H]2O)O1	0	1	0	3	4001	i
